# MmCpn inh: Inhibitors of TCP-1 ring complex (TRiC) of Methanococcus maripaludis (MmCpn): qHTS; purified Mm-Cpn ATPase, ADP Transcreener TR-FRET; Chaperonin Mm-Cpn (Methanococcus maripaludis); Potency, µM (series often up to 76.9 µM), without a hit: at the highest dose activity, negative = inhibition, actives largely listed as inhibitors; actives 0.031% (n = 330,000); AID 504842, 2011; further: potency means the concentration at half of the fitted maximal effect; on the % scale 0 is the no-effect control and ±100 the full control effect; nearly all actives have a fitted effect of over 80% in size
#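 Reaction buffer contained 30 mM Tris pH 7.4, 100 mM KCl, 5 mM MgCl2 and 1 mM DTT. Mm-CPN (25 nM final) hydrolysed 10 uM ATP over 30 min at 37°C; ADP was read by HTRF.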
# gsp ag: qHTS for Agonist of gsp, the Etiologic Mutation Responsible for Fibrous Dysplasia/McCune-Albright Syndrome: qHTS; gsp mutant cells, cAMP HTRF, 30 min; Potency, µM (highest dose often 76.9 µM), inactives show top-dose activation (cAMP increase), actives largely listed as activators; actives 0.13% (n = 340,000); AID 624287, 2012; active means well fitted activation curve with a large enough effect; inconclusive means small, poorly fitted or top-dose-only effect, or another doubt; inactive means no such curve, though single readings can be large or run the other way; cell line not stated here;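 further: phosphodiesterase inhibitor Ro 20-1724 added with compounds to block cAMP breakdown; potency means the concentration at half of the fitted maximal effect; nearly all actives have a fitted effect of over 60% in size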
#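 Cells in DMEM/10% FBS with G418 were pretreated with compounds in DMSO plus […] (300 uM stock) for 30 min at 37C. cAMP was measured by HTRF (cAMP-d2 plus anti-cAMP antibody-K) after 30 min at room temperature.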
# RXFP1 antagonist: qHTS Assay for Antagonists of the Relaxin Receptor RXFP1 | Relaxin receptor 1 (Homo sapiens), Q9HBX9 | HEK293-RXFP1, relaxin-stimulated cAMP HTRF, 30 min; active compounds read low | activity change, negative = inhibition, % at 57.5 µM | actives 0.59% (n = 350,000);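 active means activity change of -60% or lower, but not beyond a set lower limit; inconclusive means change between -60% and -40%, or beyond the set limit; inactive means change above -40%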; further: on the % scale 0 is the no-effect control and ±100 the full control effect
# Target sequence (Q9HBX9 whole entry, looked up): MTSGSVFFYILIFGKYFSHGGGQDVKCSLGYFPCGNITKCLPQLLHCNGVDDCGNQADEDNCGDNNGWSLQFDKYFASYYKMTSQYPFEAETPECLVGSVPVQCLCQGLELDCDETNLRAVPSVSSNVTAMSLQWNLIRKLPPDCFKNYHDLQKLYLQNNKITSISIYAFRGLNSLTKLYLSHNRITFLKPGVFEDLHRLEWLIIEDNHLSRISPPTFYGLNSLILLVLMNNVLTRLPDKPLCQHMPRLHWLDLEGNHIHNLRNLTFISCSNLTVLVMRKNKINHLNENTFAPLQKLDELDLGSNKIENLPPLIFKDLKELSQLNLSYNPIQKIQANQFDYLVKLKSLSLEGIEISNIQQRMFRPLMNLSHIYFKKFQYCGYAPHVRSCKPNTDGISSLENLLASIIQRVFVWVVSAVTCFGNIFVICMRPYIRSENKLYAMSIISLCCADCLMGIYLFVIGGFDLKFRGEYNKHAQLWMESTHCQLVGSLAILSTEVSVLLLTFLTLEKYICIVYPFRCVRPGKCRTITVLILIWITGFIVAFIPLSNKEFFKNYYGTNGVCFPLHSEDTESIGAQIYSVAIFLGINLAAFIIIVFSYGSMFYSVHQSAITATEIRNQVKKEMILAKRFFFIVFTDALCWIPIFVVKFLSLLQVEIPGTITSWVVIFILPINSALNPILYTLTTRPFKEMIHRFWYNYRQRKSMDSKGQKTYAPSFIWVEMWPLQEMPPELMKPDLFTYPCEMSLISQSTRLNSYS
# CCT chaperon mod: High-Throughput Screening for Modulators of Cytosolic Chaperonin Activity. purified chaperonin ATPase assay, HTRF ADP detection, 30 min. activity change, % (concentration not given with the values), hits read low. actives 0.3% (n = 360,000). AID 651819, 2012; in the data active means activity change below about -30%; further: on the % scale 0 is the no-effect control and ±100 the full control effect
#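 First, chaperonin was dispensed at 40 nM or 20 nM final depending on batch activity. Next, compounds were pinned at 76 uM and ATP added at 10 uM. After 30 min at 37 °C, ADP detection reagents ran 30 min at ambient temperature.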
# gsp antagonist: qHTS for Antagonists of gsp, the Etiologic Mutation Responsible for Fibrous Dysplasia/McCune-Albright Syndrome: qHTS; gsp-mutant cells, cAMP HTRF, 30 min; Potency, µM (top dose mostly 76.9 µM), without a hit: top-dose activity change, negative = inhibition, most hits filed as inhibitors; actives 0.4% (n = 340,000); AID 624288, 2012; calls by dose curve; cell line not stated here;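 further: intracellular cAMP measured with PDE inhibitor Ro 20-1724 present during compound exposure; potency means the concentration at half of the fitted maximal effect; on the % scale 0 is the no-effect control and ±100 the full control effect; nearly all actives have a fitted effect of over 65% in size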
#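 Measurement of cellular cAMP by homogeneous time-resolved fluorescence following a 30 min compound exposure at 37C. The PDE inhibitor […] was present throughout; the assay buffer was DPBS with 0.05% BSA and 0.005% Tween 20.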
# RXFP1 agonist: qHTS Assay for Agonists of the Relaxin Receptor RXFP1; AID 2676, 2010; HEK293T-RXFP1 cAMP TR-FRET, 30 min; response scale: percent of porcine relaxin response, buffer zero; Potency, µM (series often up to 57.5 µM), for inactives: top-dose activation, hits mostly activators; actives 0.3% (n = 370,000); further: potency means the concentration at half of the fitted maximal effect; on the % scale 0 is the no-effect control and ±100 the full control effect; nearly all actives have a fitted effect of over 60% in size
#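 cAMP rise read by TR-FRET after 30 min, 37C compound exposure (up to 58 uM) in RXFP1-transfected HEK293 cells with Ro 20174 present. EC50 from Hill-equation fits, with 29 nM porcine relaxin as 100% and buffer as basal.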
# The depositor's hits bear a star; ? = inconclusive; . = no result shown; [ ] = dose if it differs, or a comment. Compounds with a hit are over-represented: about 1.2% of the library has one in this group of screens. Unless noted, the call rests on the fitted dose curve; in most records, active means well fitted curve in the direction sought with a large enough effect; inconclusive means small, poorly fitted or top-dose-only effect, or another doubt; inactive means no such curve, though single readings can be large; an effect the other way counts as inactive or inconclusive.
SMILES,MmCpn inh,gsp ag,RXFP1 antagonist,CCT chaperon mod,gsp antagonist,RXFP1 agonist
COc1ccc(CNC(=O)CN(C(=O)c2csnn2)c2ccc(C(C)=O)cc2)cc1,1%,-7%[15.4 µM],9,-40*,5%,5%
CCCCCOc1ccc(NC(=O)Cn2c(-c3cncs3)nc3ccccc32)cc1,.,.,4,.,.,16%
CC(C)CN1C(=O)c2ccc(C(=O)Nc3ccncc3)cc2C1=O,-1%,-65%,-4,-2,28µM*,0%
CC(C)(C)c1cc(NCCCn2ccnc2)n2ncc(-c3ccc(Cl)cc3)c2n1,2%,?,18,-2,10%,7%
Cc1ccc(CCNC(=O)c2ccc(CSc3nc4ccncc4n3Cc3ccc(F)cc3)cc2)cc1,.,.,-30,.,.,3%
C=Cc1ccc(CN2C(=O)N(c3cccc(Cl)c3)S(=O)(=O)c3ccccc32)cc1,.,.,-15,.,.,1%
CNC[C@H](O)[C@@H](O)[C@H](O)[C@H](O)CO,.,.,-3,.,.,.
COc1ccccc1N1CC(C(=O)OC(C)C(=O)N2CCCc3ccccc32)CC1=O (stereo not given),-3%,5%,9,-60*,-19%,1%
Cc1cc2c(cc3c(SCc4ccc(Cl)cc4)nnc(C)n32)o1,.,.,-1,.,.,14µM*
CC/C(=N/O)C(=O)c1ccc(Br)cc1,-6%,-2%[15.4 µM],-88*,2,8%,-1%
O=C(CCS(=O)(=O)c1ccccc1)N(CCCN1CCOCC1)c1nc2c(F)cccc2s1,-3%,-5%,-74*,1,1%,1%
O=[N+]([O-])c1cc(CN2CCOCC2)c2cccnc2c1O,-1%,-3%[15.4 µM],-102*,0,-20%,0%
Cc1[nH]cnc1-c1ccc(Cl)cc1,.,.,13,.,.,.
Oc1ccc2ccccc2c1CNc1ccccc1,.,1%,-15,-4,-4%,.
Cc1cc2cc(C)c(NCCNC(=O)c3ccccc3)nc2cc1C,-1%,-56%,-5,-2,-2%,1%
Cn1c(=O)n(C)c2cc(N3CCOCC3)c(NS(=O)(=O)c3ccc(Br)cc3)cc21,.,.,-9,.,.,1%
CN(CC(=O)Nc1nc2ccccc2s1)S(=O)(=O)c1ccc(Cl)cc1,-1%,-7%,-18,0,32µM*,0%
O=C1CC(NCc2ccc3c(c2)OCO3)C(=O)N1Cc1ccc2c(c1)OCO2 (stereo not given),0%,-6%,2,-3,28µM*,-3%
CCOc1ccc(NS(=O)(=O)c2ccc3[nH]cc(C(=O)N4CCCCCC4)c(=O)c3c2)cc1,.,.,3,.,.,1%
CCOc1ccc(/C=C2\SC(=O)N(CCNC(=O)C3COc4ccccc4O3)C2=O)cc1OC (stereo not given),2%,-5%,.,-35*,28µM*,-2%
Cc1csc(N/N=C/c2ccc(O)c([N+](=O)[O-])c2)n1,-2%,-73%,-8,0,-21%,0%
COc1ccc(NC(=O)c2cccc(N3C(=O)C4C5C=CC(C5)C4C3=O)c2)c(OC)c1 (stereo not given),0%,-2%,7,0,-1%,0%
Cc1ccc(C)c(NC(=O)Cc2coc3cc(C)cc(C)c23)c1,.,.,1,.,.,0%
CCN1CCN(Cc2c(O)ccc3c(=O)c(Oc4ccccc4Cl)c(C(F)(F)F)oc23)CC1,.,.,.,.,.,32µM*
O=C(/C=C/c1ccc(Cl)cc1Cl)NC(=S)Nc1ccc(CN2CCOCC2)cc1,1%,-35%,-7,-3,-11%,-1%
SMILES,MmCpn inh,gsp ag,RXFP1 antagonist,CCT chaperon mod,gsp antagonist,RXFP1 agonist
CCOC(=O)c1c(C)[nH]c(C)c1S(=O)(=O)N1CCCC(C(=O)NCc2cccc(OC)c2)C1 (stereo not given),.,.,.,.,.,0%
COc1ccc(C(=O)Nc2nc3ccccc3[nH]2)cc1,1%,6%,-78*,-1,-16%,0%
CC(=O)OCC(=O)Nc1ccc([N+](=O)[O-])cc1Cl,-2%,-20%,6,-3,4%,0%
O=[N+]([O-])c1cccc(S(=O)(=O)Nc2nc3ccccc3nc2Nc2cccc(S(=O)(=O)N3CCCCC3)c2)c1,1%,-16%,-8,-3,18µM*,0%
Cc1cc(NCCCn2ccnc2)n2nc(-c3ccc(F)cc3)cc2n1,2%,23%,-12,-7,-4%,2%
NC(c1ccccc1)c1ccncc1 (stereo not given),2%,-112%,1,-43*,4%,1%
O=C(O)CCCCCCCCCCP(=O)(c1ccccc1)c1ccccc1,1%,16%[15.4 µM],-4,0,-22%,0%
CCOc1cc(CNc2ccc(N(C)C)cc2)cc(Br)c1OCC(=O)NC(C)(C)C,25µM*,-41%,-109*,-4,?,0%
Cc1ccc(N2CCN(S(=O)(=O)N3CCCCC3)CC2)c(C)c1,3%,0%[15.4 µM],-70*,0,-9%,0%
O=C(Nc1ccc2oc(-c3cc(Br)ccc3Cl)nc2c1)c1cc2ccccc2o1,.,.,5,.,.,20µM*
O=C(CCc1ccccc1Cl)N1CCN(S(=O)(=O)c2ccccc2)CC1,0%,-4%,-2,-5,10µM*,-1%
Cc1ccc(C)c(CSc2nnc3[nH]c(=O)cc(-c4ccccc4)n23)c1,.,.,-11,.,.,6%
COC(=O)CSCc1nc2ccccc2[nH]c1=O,-3%,20%,.,-33*,4%,5%
Cc1nc2c(C(=O)NCCc3ccc(Cl)cc3)c[nH]n2c(=O)c1Cc1ccc(Cl)cc1,.,.,-23,.,.,-3%
O=C(Cn1nc(C(F)(F)F)c2c1CCCC2)Nc1cccc(Cl)c1,.,.,-32,.,.,2%
CCN(CC)c1ccc(/C=N/Nc2nc3ccccc3[nH]2)c(O)c1,-3%,-11%,-29,-31*,1%,-1%
